In the library only some 9.3% were active in any assay of this set; here they are far more common.
Rab9 promoter act: Rab9 promoter activation; Huh7 Rab9 promoter-luciferase reporter, luminescence, 24 h; Potency, µM (titrated, usually from 9.22 µM), for the others: at the highest dose activation, negative = inhibition, usual class: activators; 320,000 compounds, 2.8% hits; AID 485297; note: % of control where 0% means no effect; nearly all actives have a fitted effect of over 60% in size
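Huh7 reporter line, Rab9 promoter upstream of luciferase. Compound exposure 24 h at 37 °C in reduced-serum medium with 10% FBS. Read-out: luminescence.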
FLuc counter: firefly luciferase modulation, counter-screen for miR-21 project; P08659; purified FLuc, Km substrates, luminescence inhibition; 360,000 compounds, 6.9% hits; Potency, µM (top dose mostly 57.5 µM), for the others: at the highest dose activity change, negative = inhibition, hits mostly inhibitors;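 note: plate controls were vehicle for no effect and reference inhibitor for full effect; nearly all actives have a fitted effect of over 55% in size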
Target sequence (P08659 whole entry, looked up): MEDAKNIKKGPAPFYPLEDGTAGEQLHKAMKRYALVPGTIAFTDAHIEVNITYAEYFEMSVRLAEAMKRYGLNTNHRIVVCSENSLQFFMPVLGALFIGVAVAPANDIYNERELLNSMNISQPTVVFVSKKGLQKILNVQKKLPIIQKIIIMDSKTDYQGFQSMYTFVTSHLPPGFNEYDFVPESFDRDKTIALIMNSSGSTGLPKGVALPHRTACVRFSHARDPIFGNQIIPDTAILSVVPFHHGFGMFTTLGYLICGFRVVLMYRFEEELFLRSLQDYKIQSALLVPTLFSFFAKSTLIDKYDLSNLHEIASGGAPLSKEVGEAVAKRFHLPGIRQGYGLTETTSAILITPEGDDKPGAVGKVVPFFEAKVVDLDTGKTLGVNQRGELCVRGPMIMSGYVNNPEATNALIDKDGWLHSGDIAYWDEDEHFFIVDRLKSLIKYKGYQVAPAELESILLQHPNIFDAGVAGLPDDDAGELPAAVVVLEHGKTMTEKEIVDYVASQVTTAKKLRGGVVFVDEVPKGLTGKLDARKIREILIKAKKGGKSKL
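Purified P. pyralis luciferase, 10 nM final, with Km-level 10 uM D-luciferin and 10 uM ATP in 50 mM Tris acetate pH 7.5, 10 mM Mg acetate, 0.01% Tween-20, 0.05% BSA; 6-point qHTS titration about 60 µM downward; luminescence read.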
SMN2 splice enh: increases expression of the SMN2 splice variant; 210,000 compounds, 2.8% hits; Potency, µM (doses to about 46.1 µM), for the others: at the highest dose activity change, positive = activation, hits mostly activators; HEK293 SMN2-luciferase splicing reporter, luminescence, 30-36 h; note: % of control where 0% means no effect; nearly all actives have a fitted effect of over 55% in size
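HEK293 cells carry an SMN2 minigene-luciferase reporter in which exon 7 inclusion puts luciferase in frame. Cells were seeded at 2000 cells/well, attached for 10-12 hours, then exposed to compounds for 30-36 hours at 37C before ONE-Glo luminescence.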
ELG1 genotox: inducers of genotoxicity in HEK293T ELG1-luciferase cells | HEK293T ELG1-luciferase reporter, luminescence, 16 h | 330,000 compounds, 1.3% hits | Potency, µM (highest dose often 46 µM), inactives show top-dose activity change, positive = activation, usual class: activators; note: % of control where 0% means no effect; nearly all actives have a fitted effect of over 60% in size
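ELG1-luciferase HEK293T cells, 2,000/well; compound pinned in; 16 hr, 37 °C, 5% CO2; ONE-Glo, 30 min RT; luminescence on CCD imager.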
ELG1 repair inh: inhibitors of ELG1-dependent DNA repair in HEK293T cells; HEK293T ELG1-luciferase reporter, luminescence, 16 h; DNA damage induced by 5-fluorouridine; Potency, µM (doses to about 46.1 µM), inactives show at the top dose activity change, negative = inhibition, usual class: inhibitors; 330,000 compounds, 2.3% hits; AID 504467; note: % is set by controls: 0 for no effect and ±100 for the full control effect; nearly all actives have a fitted effect of over 55% in size
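Overnight (16 hr) co-exposure of 2,000 cells/well to 5-fluorouridine and compound at 37 °C preceded detection. Luciferase was quantified via ONE-Glo luminescence; loss of signal denotes inhibition.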
NPC1 promoter act: activates the NPC1 promoter. 320,000 compounds, 2.4% hits. Potency, µM (titrated, usually from 9.22 µM), for inactives: at the top dose activation, most hits filed as activators. Huh7 NPC1 promoter luciferase reporter, 24 h; note: % of control where 0% means no effect; nearly all actives have a fitted effect of over 60% in size
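NPC1 promoter–luciferase Huh7 cells; 24 h compound; luminescence.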
The depositor's hits bear a star; ? = inconclusive; nt = no result given; [ ] = remark or other dose. Calls come from the whole dose curve; as a rule, active = well fitted curve in the direction sought with a large enough effect; inconclusive = small, poorly fitted or top-dose-only effect, or another doubt; inactive = no such curve, though single readings can be large; an effect the other way counts as inactive or inconclusive. Potency is the fitted concentration of half-maximal effect.

SMILES	Rab9 promoter act	FLuc counter	SMN2 splice enh	ELG1 genotox	ELG1 repair inh	NPC1 promoter act
O=C(O)c1ccc(NC(=O)c2ccc(Cl)cc2)c(NC(=O)c2ccc(Cl)cc2)c1	21%	?	nt	2%	-3%	-1%
CC(C)NS(=O)(=O)c1ccc(CCC(=O)N2CCCCC2)cc1	12%	?	0%	0%	-2%	-4%
CCN1CCN(c2ccccc2NC(=O)C(C)Oc2ccc(C(C)=O)cc2)CC1 (stereo unspecified)	-4%	-1%	nt	0%	-28%	-1%
O=C(N/N=C/c1ccc(O)cc1O)C(=O)N/N=C/c1ccc(O)cc1O	-5%	0%	nt	2%	-11%	3%
O=C1NC(c2cccc(Br)c2)=N/C1=C\c1ccco1	?	11µM*	-13%	16%	?	?
CCc1c(C)nc2c(Br)cccc2c1SCCC#N	-2%	-17%	-15%	-4%	-20%	-2%
COc1ccc(-n2nc3cc(C)c(NC(=O)c4ccc(C)cc4C)cc3n2)cc1Cl	nt	-2%	4%	nt	nt	nt
c1coc(C2Nc3cccc4cccc(c34)N2)c1	18%	27µM*	17%	-3%	-10%	8%
CCCNC(=O)C(Cc1ccccc1)NS(=O)(=O)c1ccc2c(c1)c(=O)n(C)c(=O)n2C (stereo unspecified)	1%	-3%	9%	-3%	5%	1%
O=C(C1CCN(c2ncnc3c2nc2n3CCCCC2)CC1)N1CCN(c2ccc(F)cc2)CC1	-8%	0%	nt	-3%[9.26 µM]	7.3µM*	-4%
Cc1cc(NC(=O)c2ccccc2F)cc(C)c1OCC(=O)N1CCOCC1	13%	9.5µM*	nt	7%	?	-1%
CN(C)c1ccc(-c2nc(-c3ccco3)no2)cc1[N+](=O)[O-]	nt	-6%	nt	nt	nt	nt
COc1ccc(C(CNC(=O)c2ccc(-c3cccc(C(F)(F)F)c3)o2)N2CCOCC2)cc1 (stereo unspecified)	-2%	-2%	nt	-6%	?	2%
O=C(Nc1nc(-c2ccc3c(c2)OCO3)cs1)C1COc2ccccc2O1 (stereo unspecified)	0%	?	6%	0%	-2%	0%
COc1cccc(OCC(Cn2c(C)nc3ccccc32)OC(C)=O)c1 (stereo unspecified)	-14%	0%	-25%	-9%	?	-6%
CCCCn1cc2c(c1-c1ccccc1Br)c(=O)n(C)c(=O)n2C	nt	-2%	7%	nt	nt	nt
Clc1ccc(-n2cccc2/C=N/n2cnnc2)cc1	-7%	0%	-9%	2%	-5%	-3%
CC1=NN(c2ccccc2)C(=O)C1/C=C1/NC(=S)NC1=O (stereo unspecified)	10%	17µM*	nt	-1%	-1%	1%
Cc1ccc2nc(NC(=O)CSc3ncc(C(=O)Nc4ccc(F)cc4)c(=O)n3C)sc2c1	nt	6%	nt	nt	nt	nt
Fc1cccc(/C=N/N=C/c2cccc(F)c2)c1	?	2.7µM*	13%	?	?	?
CCN(CC(=O)Nc1ccc(NC(C)=O)cc1)C(=O)C1(c2ccccc2)CC1	10%	2%	nt	-1%	-10%	0%
COc1ccc2c(c1)[nH]c1c(=O)n(Cc3ccccn3)cnc12	4%	?	8%	26%	?	15%
Fc1ccc(-c2nc(-c3cccs3)no2)cc1	1.8µM*	1.3µM*	nt	?	?	2µM*
COc1ccc([N+](=O)[O-])cc1NC(=O)C(C)N(C)Cc1ccc(Br)cc1 (stereo unspecified)	-3%	4%	-33%	-3%	21µM*	1%
COc1ccc(/C=N/NC(=O)c2cc(C3CC3)[nH]n2)cc1OC	-1%	?	nt	0%	9%	8%
SMILES	Rab9 promoter act	FLuc counter	SMN2 splice enh	ELG1 genotox	ELG1 repair inh	NPC1 promoter act
COc1ccc(-c2nc3ccccn3c2Cl)cc1	0.79µM*	0.43µM*	nt	1.2µM*	?	3.2µM*
CC1(C)Cc2c(sc3nc(-c4ccccc4)oc(=O)c23)CO1	21%	1.2µM*	?	0%	?	27%
O=C(NC1CCCCC1)c1ccc(-c2ccccc2[N+](=O)[O-])o1	1.4µM*	3.8µM*	nt	2.1µM*	?	0.71µM*
N=c1c2ccccc2nnn1-c1ccc(C(F)(F)F)cc1	?	-4%	-7%	?	?	23%
CCCCN(CC)C(=O)CSc1nc2c(sc(=S)n2-c2ccc(OCC)cc2)c(=O)[nH]1	1%	17µM*	-27%	-6%	-9%	-2%
C=C1C(=O)[C@@]23[C@H](O)C[C@@H]4C(C)(C)CC[C@H](O)[C@]4(C)[C@@H]2C[C@H](O)[C@@H]1[C@H]3O	-39%	2%	-57%	-9%	16µM*	-26%
Cc1ccc(NC(=O)/C(C#N)=C/c2cc(C)n(-c3ccc(F)cc3)c2C)cc1C	nt	-2%	17%	nt	nt	nt
CCCNc1ncnc2c1cnn2-c1ccc(OC)cc1	0.4µM*	5.4µM*	-3%	2%	5%	0.5µM*
O=C(c1cnn(-c2cccc(F)c2)c1)c1ccccc1O	0%[1.84 µM]	3.8µM*	nt	?	?	?
O=C(CN(C(=O)c1csnn1)c1ccc(F)c(Cl)c1)NC1CCCC1	-1%	2%	nt	-1%	9%	0%
CCN(Cc1ccccc1)C(=O)c1cc(-c2ccccc2)n[nH]1	nt	15µM*	nt	nt	nt	nt
O=C(NCc1ccco1)c1cc2ccc(O)cc2oc1=O	?	11µM*	8%	?	?	?
COc1ccc(C(=O)Nc2cc(OC)cc3cccnc23)cc1	1%[1.84 µM]	7.6µM*	nt	1%	11%	0%
N#Cc1c(C(F)(F)F)cc(-c2ccc(F)cc2)[nH]c1=O	-1%	?	-5%	-4%	18µM*	1%
Cc1cc(C(=O)Nc2nc(C)c(C(=O)N(C)C)s2)ccc1[N+](=O)[O-]	0.45µM*	4.3µM*	1.8µM*	2.6µM*	?	0.35µM*
CN(C)c1ccc(C(=O)OCC(=O)c2cccs2)cc1	1.8µM*	3.4µM*	6.3µM*	8.2µM*	?	3.5µM*
CSCCC(NC(=O)COc1ccccc1)C(=O)N1CCN(C(C)=O)CC1 (stereo unspecified)	-3%	5%	nt	1%	14%	-5%
Cc1nc2sc(-c3ccccc3)cc2c(=O)n1/N=C/N(C)C	2.8µM*	19µM*	11µM*	?	?	2.5µM*
O=C(COc1ccccc1)Nc1ccccc1OCc1cc(=O)n2ccccc2n1	nt	-5%	nt	nt	nt	nt
CCOC(=O)c1[nH]c2ccc(OC)cc2c1NC(=O)CN1CCSCC1	7%	5%	-6%	-7%	?	0%
CN1C(=O)/C(=C/c2ccc(OCc3ccc(C(=O)O)cc3)c(Cl)c2)NC1=S	-4%	-6%	nt	-4%	3%	-1%
c1ccc(-c2csc3ncnc(-n4cnc5ccccc54)c23)cc1	-2%	3%	-9%	-2%	-18%	-2%
